Assay outcomes deposited in PubChem BioAssay by The Scripps Research Institute Molecular Screening Center.
hcDAF12 agonist = H. contortus DAF-12 nuclear receptor activators, primary screen, cell-based, luminescence, HEK293, lit1-tk-luc reporter | activation, % at 6.8 µM | 370,000 tested, 1.4% active | AID 652067, 2013 | HEK293 hcDAF-12 lit1-tk-luc reporter; 0% DMSO, 100% Δ7-dafachronic acid;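 active = activation above the mean of all tested compounds plus 3 SD, cut at about 5.5% in these data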;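 note: 100% = response to 3 µM Δ7-dafachronic acid high control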
DAX1 inh-1 = DAX1 (NR0B1) inhibitors, primary screen, cell-based, HEK293, Gal4-DAX1, luciferase luminescence; Nuclear receptor subfamily 0 group B member 1 (Homo sapiens), P51843; HEK293 Gal4-DAX1 luciferase reporter; inhibition, % at 6.75 µM; 340,000 tested, 0.99% active; AID 504766, 2011;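 active = inhibition above the mean over all tested compounds plus 3 SD, cut at about 4.2% in these data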;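 note: 0% = DAX1-transfected cells with DMSO and 100% = empty-vector control cells with DMSO; inhibition shows as a rise in luminescence from relieved DAX1 repression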
Target sequence (P51843 207-470 limits assumed): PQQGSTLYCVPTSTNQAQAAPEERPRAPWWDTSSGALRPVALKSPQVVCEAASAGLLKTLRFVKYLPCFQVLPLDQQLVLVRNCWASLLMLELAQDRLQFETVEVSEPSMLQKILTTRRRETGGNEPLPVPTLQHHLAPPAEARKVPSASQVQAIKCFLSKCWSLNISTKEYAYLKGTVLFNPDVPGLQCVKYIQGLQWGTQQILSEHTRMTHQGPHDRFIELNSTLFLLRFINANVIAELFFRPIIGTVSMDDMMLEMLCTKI
hgDAF-12 ag = H. glycines DAF-12 receptor agonists, primary screen, cell-based, luminescence, HEK293, GAL4 fusion, UAS-luciferase. 370,000 tested, 1.8% active. AID 687014, 2013. activation, % at 6.8 µM. Nuclear hormone receptor DAF-12 (Heterodera glycines), GAL4 fusion. HEK293 GAL4-hgDAF12 UAS-luciferase reporter, agonist luminescence; normalized to butyrate control;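 active = activation above a cutoff set at the mean of all screened compounds plus 3 SD, cut at about 10% in these data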;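 note: 0% = DMSO wells and 100% = sodium butyrate wells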
DAX1 inh-2 = DAX1 (NR0B1) inhibitors on StAR promoter, primary screen, cell-based, luminescence, SF-1 (NR5A1), full-length DAX-1; HEK293T StAR-luciferase reporter, SF-1/DAX-1 repression relief; inhibition, % at 6.8 µM; 370,000 tested, 1.1% active;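 active = inhibition above the mean over all tested compounds plus 3 SD, cut at about 3.6% in these data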;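 note: 0% = DAX-1 cells with DMSO and 100% = cells lacking DAX-1 with DMSO; higher inhibition means more luminescence from relief of DAX-1 repression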
ssDAF12 agonist = S. stercoralis DAF-12 nuclear receptor activators, primary screen, cell-based, luminescence, HEK293, GRIP1 co-expression, lit1-tk-luc; HEK293 ssDAF-12/GRIP1 lit1-tk-luc reporter; % of 3 µM dafachronic acid response; 370,000 tested, 1% active; AID 652126, 2013; Nuclear hormone receptor DAF-12 (Strongyloides stercoralis); activation, % at 6.8 µM;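 active = activation above the mean over all tested compounds plus 3 SD, cut at about 0.9% in these data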;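 note: 0% = DMSO-only wells and 100% = 3 µM delta7-dafachronic acid wells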
LXRb hcDAF ctr = LXR agonists, Gal4 luciferase reporter, confirmation, counter-screen for hcDAF-12 agonist project, cell-based, luminescence, HEK293, H. contortus campaign. AID 743027, 2013. activation, % at 6.8 µM. HEK293 Gal4-LXR tk-luc reporter, 24 h; normalized: DMSO 0%, positive control 100%. 3,400 tested, under 10 active. shares compounds with hcDAF12 agonist;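 active = mean percent activation of the reporter above a cutoff set as the average over tested compounds plus their standard deviation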
Target sequence (P55055 whole entry, looked up, the tested form may be a part): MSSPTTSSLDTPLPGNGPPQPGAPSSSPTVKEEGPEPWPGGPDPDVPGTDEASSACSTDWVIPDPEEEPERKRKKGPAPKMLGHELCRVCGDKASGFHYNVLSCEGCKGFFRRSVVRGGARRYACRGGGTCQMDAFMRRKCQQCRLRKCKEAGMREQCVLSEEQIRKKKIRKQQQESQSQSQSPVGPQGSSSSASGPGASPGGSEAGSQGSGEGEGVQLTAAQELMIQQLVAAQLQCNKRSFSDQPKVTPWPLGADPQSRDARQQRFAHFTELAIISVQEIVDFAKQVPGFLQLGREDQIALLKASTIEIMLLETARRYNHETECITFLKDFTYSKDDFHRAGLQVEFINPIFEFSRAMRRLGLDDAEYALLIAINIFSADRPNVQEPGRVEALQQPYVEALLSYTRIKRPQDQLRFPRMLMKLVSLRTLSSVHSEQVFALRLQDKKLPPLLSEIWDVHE
hcDAF12 ag = H. contortus DAF-12 receptor agonists, confirmation, cell-based, luminescence, HEK293, lit1-tk-luc, triplicate | shares compounds with hcDAF12 agonist | HEK293 hcDAF-12 lit1-tk-luc reporter; % of Δ7-dafachronic acid response | activation, % at 6.8 µM | 3,400 tested, 61% active | AID 743032, 2013;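 active = mean activation across triplicate tests above the threshold derived from the earlier primary screen, cut at about 5.5% in these data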;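 note: 0% = DMSO only wells and 100% = 3 µM Δ7-dafachronic acid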
* marks the source's active call; other numbers are inactive results; nt = not tested or not shown. Shown are actives, neighbours in structure and some others; about 4.1% of the full set was active somewhere.

SMILES	hcDAF12 agonist	DAX1 inh-1	hgDAF-12 ag	DAX1 inh-2	ssDAF12 agonist	LXRb hcDAF ctr	hcDAF12 ag
COc1ccccc1CNC(=O)C1CCC(=O)N(CCCN2CCCC2=O)C1 (configuration not stated)	1.4	1.8	-1.1	-0.2	-1.4	nt	nt
COc1cccc2c1CCc1c-2nc2ccccc2c1C(=O)O	8.4*	0.5	11.5*	0.8	0.0	0.8	7.8*
O=C1CCCC2=C1Sc1ccccc1N2	7.8*	nt	-0.6	-0.2	-1.1	-0.2	4.4
COc1ccc2oc(=O)c(/C(C)=N/Nc3ccccc3)cc2c1	-0.6	-0.5	-0.7	-0.5	-0.9	nt	nt
CC(C)(C)c1ccc(C(=O)NCCC(=O)N2CCCC2)cc1	7.0*	3.0	12.3*	1.7	0.4	0.9	4.9
CCn1c2ccccc2c2cc(C=NNC(=O)c3cc(-c4ccc(OC)cc4)n[nH]3)ccc21	-2.6	nt	-0.4	-1.5	-1.5	nt	nt
O=[N+]([O-])c1ccc(F)c(CN2CCN(c3ncc(Cc4ccccc4)cn3)CC2)c1	-0.2	nt	-1.5	1.3	-1.2	nt	nt
COc1ccc(CCNC(=O)c2ccc3ccccc3n2)cc1	7.2*	0.4	11.2*	-0.1	-0.1	0.0	4.5
COc1c(Cl)cccc1-c1cn2ccccc2n1	7.3*	-0.6	12.9*	2.7	0.0	1.2	7.7*
O=C(NC1=NCCS1)c1sc2cc(F)ccc2c1Cl	9.4*	2.8	11.1*	2.1	1.3*	1.5	15.3*
CC(=O)N1CCOc2ccc(S(=O)(=O)N(C)c3ccc(C)cc3)cc21	-2.2	0.0	-0.9	0.2	-1.0	nt	nt
O=C1c2ccccc2C(c2nnnn2-c2ccc3ccccc3c2)N1C1CC1 (configuration not stated)	1.4	nt	-0.8	2.1	-1.0	nt	nt
O=C(N/N=C/c1c(Cl)cccc1Cl)c1n[nH]c2c1CCCC2	-0.6	-1.2	7.7	1.4	-1.9	nt	nt
Cc1ccc(C2NC(=O)c3c(sc(C)c3C)N2)c(O)c1 (configuration not stated)	9.0*	1.1	8.6	1.7	1.0*	0.3	8.4*
COc1cc(/C=C/C(=O)OCC(=O)N2CCN(S(=O)(=O)c3ccc(C)cc3C)CC2)ccc1OC(F)F	-0.8	0.3	0.9	-2.1	-0.9	nt	nt
NC(=S)Nc1nc2ccccc2s1	7.9*	0.2	9.7	1.6	0.8	0.5	7.0*
COCCCNc1nc2c(-c3cccc(C)c3)nnn2c2ccccc12	6.9*	0.3	3.1	-0.7	-0.3	-0.3	2.1
O=C(Nc1ccc(Br)cc1)Nc1ccccc1Cl	7.7*	-1.3	9.4	-0.1	-0.3	0.5	4.0
O=c1oc2ccccc2c(Nc2cc3ccccc3cc2O)c1[N+](=O)[O-]	8.3*	-2.7	17.1*	-1.5	1.0*	1.1	14.3*
O=C(CCc1ccccc1)Nc1cccnc1	-1.0	0.5	4.0	0.4	-1.1	nt	nt
COC(=O)c1cc2c(c3c4cc(F)ccc4n(S(=O)(=O)c4ccccc4)c13)C(=O)N(Cc1ccc(N(C)C)cc1)C2	1.3	nt	-0.5	0.6	-0.4	nt	nt
COc1ccc(N2C(=NC(=O)C(C)Oc3ccccc3)SC3CS(=O)(=O)CC32)cc1 (configuration not stated)	0.7	-0.1	1.0	0.2	-0.7	nt	nt
O=C(CCn1nnc(-c2cccs2)n1)N1CCOCC1	1.2	nt	-0.4	1.5	-0.9	nt	nt
CC(=O)Oc1ccc(C(=O)[C@H]2[C@H]3C(=O)N(c4ccccc4)C(=O)[C@H]3[C@@H]3C=CC=NN32)cc1	8.1*	3.2	1.9	0.3	-0.5	0.0	4.9
Cc1cccc(/C(N)=N/OC(=O)c2cccc3ccccc23)c1	7.0*	2.1	4.8	2.5	0.9*	0.3	6.3*
SMILES	hcDAF12 agonist	DAX1 inh-1	hgDAF-12 ag	DAX1 inh-2	ssDAF12 agonist	LXRb hcDAF ctr	hcDAF12 ag
O=C(Nc1nc2ccccc2s1)C1CCCO1 (configuration not stated)	7.5*	0.2	9.5	2.1	0.5	1.1	6.7*
Cc1cccc(NC(=S)N2CCN(c3ccccc3)CC2)c1	-2.5	nt	-0.8	0.0	-1.6	nt	nt
Cn1nc(C(=O)OCC(=O)Nc2cc(Cl)ccc2C#N)c2ccccc2c1=O	2.6	0.2	1.9	0.8	0.0	nt	nt
COc1ccccc1N1CN(S(=O)(=O)c2ccc(C)cc2)c2nc3ccccc3nc21	9.1*	1.5	12.8*	1.6	0.9*	-0.3	3.9
C=CCn1c(COc2ccc(CC)cc2)nnc1SC/C(O)=C(\C#N)c1nc2ccccc2[nH]1	8.2*	0.2	1.5	0.1	0.1	-0.1	6.1*
Cc1cc(C)n2nc(-c3ccc(Cl)cc3)cc2n1	13.1*	3.6	11.1*	1.2	1.9*	1.1	12.4*
COc1cccc(C(=O)Nc2ccc(NC(=O)C3C4C=CC(C4)C3C(=O)O)cc2)c1 (configuration not stated)	12.3*	0.3	10.5*	2.6	1.0*	0.0	2.8
O=C(NC(=S)Nc1nc2ccccc2s1)c1cccs1	13.1*	5.1*	8.7	2.4	0.8	1.2	16.6*
COC(=O)C1=CN(c2ccc(C)cc2)C(N)=C(C#N)C1c1ccccc1F (configuration not stated)	-1.1	nt	1.0	0.5	-1.1	nt	nt
COC(=O)c1scc(C)c1NC(=O)Cc1ccccc1	-0.8	0.3	1.5	-0.6	-1.1	nt	nt
CCc1cc(C(=O)Nc2ccc(C)cc2Br)cs1	9.1*	1.2	12.2*	3.7*	1.6*	1.1	12.0*
COc1ccc(C(F)(F)F)cc1NC(=O)C(OC(=O)CNC(=O)c1ccccc1)c1ccccc1 (configuration not stated)	-1.6	nt	-1.3	nt	-1.5	nt	nt
COc1ccc(/C=N\n2nnc3ccccc32)cc1	9.1*	-4.2	8.3	4.2*	0.9*	1.4	7.7*
O=C(O)C(Cc1c[nH]c2ccccc12)N1CCS(=O)(=O)CC1 (configuration not stated)	2.0	0.6	2.9	-0.4	0.6	nt	nt
COc1ccc(CNC(=O)[C@@H](NC(=O)C2CCN(C(=O)[C@@H](N)CC(C)C)CC2)C(C)C)cc1	1.6	3.0	1.6	1.3	-0.3	nt	nt
CN1CCc2c(sc(/N=C/c3c[nH]c4ccccc34)c2C#N)C1	8.7*	nt	3.9	1.8	0.5	0.6	9.0*
C=CCN(CC#Cc1ccc(C)cc1)Cc1ccc(OC)cc1OC	1.0	nt	0.2	-1.3	-0.7	nt	nt
